Among the data in ChEMBL document CHEMBL1961873, “Compounds: GSK PKIS; Assays: Nanosyn kinase panel” (2012) are inhibition values, retold here.

For test [1], the target named is Sphingosine kinase 1 (Homo sapiens) (UniProt Q9NYA1). The following applies: at 1 µM.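 Further: mean SPHK1 inhibition value reported from the GSK PKIS kinase panel screen.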
Test [2] concerns the target T1, Sphingosine kinase 2 (Homo sapiens) (UniProt Q9NRA0).
T1 sequence (whole entry): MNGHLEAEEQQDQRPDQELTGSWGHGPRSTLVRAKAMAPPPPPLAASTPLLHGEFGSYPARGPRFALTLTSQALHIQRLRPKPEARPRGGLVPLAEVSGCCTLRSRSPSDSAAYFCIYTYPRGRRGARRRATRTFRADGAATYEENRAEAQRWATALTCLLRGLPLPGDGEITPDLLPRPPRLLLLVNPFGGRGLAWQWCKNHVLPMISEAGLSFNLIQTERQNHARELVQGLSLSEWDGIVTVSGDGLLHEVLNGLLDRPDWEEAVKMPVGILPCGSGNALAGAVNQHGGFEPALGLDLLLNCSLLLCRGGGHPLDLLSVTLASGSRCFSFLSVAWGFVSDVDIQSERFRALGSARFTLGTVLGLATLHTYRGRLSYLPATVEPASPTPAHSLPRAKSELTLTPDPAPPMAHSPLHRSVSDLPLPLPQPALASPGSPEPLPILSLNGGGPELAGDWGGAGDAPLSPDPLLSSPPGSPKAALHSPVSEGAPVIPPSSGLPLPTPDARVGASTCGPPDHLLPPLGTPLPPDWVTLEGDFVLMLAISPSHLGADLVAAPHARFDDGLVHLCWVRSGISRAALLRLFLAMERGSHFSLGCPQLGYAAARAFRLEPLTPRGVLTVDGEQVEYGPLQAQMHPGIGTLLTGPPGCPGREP
Particulars: at 0.1 µM.

Test [3] concerns the target T1, Sphingosine kinase 2 (Homo sapiens). The following applies: at 1 µM.
Test [4] concerns the target Casein kinase II subunit alpha (Homo sapiens) (UniProt P68400). The following applies: at 0.1 µM.
Test [5] has the same target. The following applies: at 1 µM.
For test [6], the target named is T2, Inhibitor of nuclear factor kappa-B kinase subunit alpha (Homo sapiens) (UniProt O15111).
T2 sequence (whole entry): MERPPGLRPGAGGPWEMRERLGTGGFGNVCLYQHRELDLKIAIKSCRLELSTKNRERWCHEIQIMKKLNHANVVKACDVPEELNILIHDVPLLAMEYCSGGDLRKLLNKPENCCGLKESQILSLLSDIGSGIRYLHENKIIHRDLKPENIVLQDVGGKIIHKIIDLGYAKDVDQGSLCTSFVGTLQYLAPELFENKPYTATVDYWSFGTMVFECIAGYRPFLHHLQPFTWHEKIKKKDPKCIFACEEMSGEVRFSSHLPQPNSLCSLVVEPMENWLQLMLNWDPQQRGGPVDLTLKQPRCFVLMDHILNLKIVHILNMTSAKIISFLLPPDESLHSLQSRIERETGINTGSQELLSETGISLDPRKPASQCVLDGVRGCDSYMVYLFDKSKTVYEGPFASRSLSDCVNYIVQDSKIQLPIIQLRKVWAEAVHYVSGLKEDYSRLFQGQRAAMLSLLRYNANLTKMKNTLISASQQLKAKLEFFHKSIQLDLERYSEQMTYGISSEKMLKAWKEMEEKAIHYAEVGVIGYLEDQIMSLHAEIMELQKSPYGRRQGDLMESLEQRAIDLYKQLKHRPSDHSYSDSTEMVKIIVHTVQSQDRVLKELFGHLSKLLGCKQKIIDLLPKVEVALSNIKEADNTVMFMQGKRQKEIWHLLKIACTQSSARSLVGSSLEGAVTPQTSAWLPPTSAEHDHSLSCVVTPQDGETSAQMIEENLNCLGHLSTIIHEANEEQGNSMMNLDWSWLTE
The following applies: at 0.1 µM.

In test [7] the target is T2, Inhibitor of nuclear factor kappa-B kinase subunit alpha (Homo sapiens). Particulars: at 1 µM.
The target of test [8] is T3, Inhibitor of nuclear factor kappa-B kinase subunit beta (Homo sapiens) (UniProt O14920).
T3 sequence (whole entry): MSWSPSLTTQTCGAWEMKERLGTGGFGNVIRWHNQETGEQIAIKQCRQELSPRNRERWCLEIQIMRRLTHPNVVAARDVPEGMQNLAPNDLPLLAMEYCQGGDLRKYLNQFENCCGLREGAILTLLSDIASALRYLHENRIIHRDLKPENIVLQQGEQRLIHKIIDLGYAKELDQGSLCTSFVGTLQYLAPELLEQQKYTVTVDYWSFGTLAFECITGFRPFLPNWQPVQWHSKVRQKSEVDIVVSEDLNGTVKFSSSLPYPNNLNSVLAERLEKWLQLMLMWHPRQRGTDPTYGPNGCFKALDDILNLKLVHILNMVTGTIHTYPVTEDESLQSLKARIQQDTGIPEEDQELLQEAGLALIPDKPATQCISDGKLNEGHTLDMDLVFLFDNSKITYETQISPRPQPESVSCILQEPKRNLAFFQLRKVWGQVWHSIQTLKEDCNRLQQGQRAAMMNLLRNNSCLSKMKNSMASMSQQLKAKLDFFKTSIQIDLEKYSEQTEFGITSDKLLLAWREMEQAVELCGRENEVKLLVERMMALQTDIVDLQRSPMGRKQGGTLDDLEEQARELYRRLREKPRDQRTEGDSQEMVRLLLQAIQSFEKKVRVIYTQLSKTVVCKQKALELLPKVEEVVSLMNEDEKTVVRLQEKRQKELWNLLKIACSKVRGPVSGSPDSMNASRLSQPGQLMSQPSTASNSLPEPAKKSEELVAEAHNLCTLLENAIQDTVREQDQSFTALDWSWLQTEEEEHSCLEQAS
Particulars: at 0.1 µM.

For test [9], the target named is T3, Inhibitor of nuclear factor kappa-B kinase subunit beta (Homo sapiens). Particulars: at 1 µM.
Test [10] concerns the target T4, Inhibitor of nuclear factor kappa-B kinase subunit epsilon (Homo sapiens) (UniProt Q14164).
T4 sequence (whole entry): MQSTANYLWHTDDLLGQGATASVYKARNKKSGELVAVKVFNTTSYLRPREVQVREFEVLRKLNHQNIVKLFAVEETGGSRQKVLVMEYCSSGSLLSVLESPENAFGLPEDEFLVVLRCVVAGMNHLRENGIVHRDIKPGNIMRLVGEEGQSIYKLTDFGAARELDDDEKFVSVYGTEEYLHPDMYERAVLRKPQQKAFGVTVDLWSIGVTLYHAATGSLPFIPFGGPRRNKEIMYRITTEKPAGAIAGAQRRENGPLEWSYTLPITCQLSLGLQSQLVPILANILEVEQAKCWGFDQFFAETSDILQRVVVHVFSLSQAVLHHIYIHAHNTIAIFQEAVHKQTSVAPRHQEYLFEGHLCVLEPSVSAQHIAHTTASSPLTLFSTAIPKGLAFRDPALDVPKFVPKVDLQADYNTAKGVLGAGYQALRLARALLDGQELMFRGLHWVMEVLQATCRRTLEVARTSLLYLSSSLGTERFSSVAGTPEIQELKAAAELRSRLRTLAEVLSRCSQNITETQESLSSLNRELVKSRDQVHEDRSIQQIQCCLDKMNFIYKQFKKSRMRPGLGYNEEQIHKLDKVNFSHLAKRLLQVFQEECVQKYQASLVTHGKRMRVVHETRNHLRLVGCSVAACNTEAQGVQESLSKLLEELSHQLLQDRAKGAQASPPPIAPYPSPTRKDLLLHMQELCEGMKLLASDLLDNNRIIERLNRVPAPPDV
The following applies: at 0.1 µM.

In test [11] the target is T4, Inhibitor of nuclear factor kappa-B kinase subunit epsilon (Homo sapiens). The following applies: at 1 µM.
The target of test [12] is T5, Serine/threonine-protein kinase Nek1 (Homo sapiens) (UniProt Q96PY6).
T5 sequence (whole entry): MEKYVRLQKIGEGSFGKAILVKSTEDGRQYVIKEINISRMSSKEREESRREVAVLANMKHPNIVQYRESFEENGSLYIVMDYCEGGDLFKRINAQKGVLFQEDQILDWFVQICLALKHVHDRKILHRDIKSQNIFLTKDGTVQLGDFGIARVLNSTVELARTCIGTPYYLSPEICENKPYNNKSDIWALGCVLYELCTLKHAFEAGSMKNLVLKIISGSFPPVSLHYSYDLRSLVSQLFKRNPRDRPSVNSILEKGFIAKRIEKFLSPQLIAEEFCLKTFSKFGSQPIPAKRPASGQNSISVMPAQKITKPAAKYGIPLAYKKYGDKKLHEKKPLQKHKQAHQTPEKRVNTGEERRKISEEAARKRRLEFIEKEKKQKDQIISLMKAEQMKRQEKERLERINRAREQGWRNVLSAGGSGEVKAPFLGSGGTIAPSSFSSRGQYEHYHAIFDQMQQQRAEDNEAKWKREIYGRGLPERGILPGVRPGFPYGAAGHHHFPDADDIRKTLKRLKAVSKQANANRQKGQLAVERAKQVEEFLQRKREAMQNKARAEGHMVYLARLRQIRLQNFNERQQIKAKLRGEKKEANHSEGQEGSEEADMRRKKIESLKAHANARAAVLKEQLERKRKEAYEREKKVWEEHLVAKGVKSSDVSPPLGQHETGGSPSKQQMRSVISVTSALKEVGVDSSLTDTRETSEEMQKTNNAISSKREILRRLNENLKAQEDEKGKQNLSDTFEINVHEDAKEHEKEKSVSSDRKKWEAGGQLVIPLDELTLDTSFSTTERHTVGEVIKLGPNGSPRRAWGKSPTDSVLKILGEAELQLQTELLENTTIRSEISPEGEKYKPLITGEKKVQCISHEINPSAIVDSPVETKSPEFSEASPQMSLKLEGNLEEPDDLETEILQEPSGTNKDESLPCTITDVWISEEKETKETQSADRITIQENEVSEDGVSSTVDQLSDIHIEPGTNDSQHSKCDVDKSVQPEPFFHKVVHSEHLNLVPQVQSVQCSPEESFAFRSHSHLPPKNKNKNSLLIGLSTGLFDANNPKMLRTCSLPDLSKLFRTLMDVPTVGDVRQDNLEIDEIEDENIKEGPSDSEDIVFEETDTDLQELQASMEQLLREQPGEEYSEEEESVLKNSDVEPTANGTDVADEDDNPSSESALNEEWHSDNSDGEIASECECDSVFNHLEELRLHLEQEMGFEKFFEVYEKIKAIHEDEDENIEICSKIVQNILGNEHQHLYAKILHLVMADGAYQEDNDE
The following applies: at 0.1 µM.

Test [13] concerns the target T5, Serine/threonine-protein kinase Nek1 (Homo sapiens). Particulars: at 1 µM.
Test [14] concerns the target T6, Serine/threonine-protein kinase Nek2 (Homo sapiens) (UniProt P51955).
T6 sequence (whole entry): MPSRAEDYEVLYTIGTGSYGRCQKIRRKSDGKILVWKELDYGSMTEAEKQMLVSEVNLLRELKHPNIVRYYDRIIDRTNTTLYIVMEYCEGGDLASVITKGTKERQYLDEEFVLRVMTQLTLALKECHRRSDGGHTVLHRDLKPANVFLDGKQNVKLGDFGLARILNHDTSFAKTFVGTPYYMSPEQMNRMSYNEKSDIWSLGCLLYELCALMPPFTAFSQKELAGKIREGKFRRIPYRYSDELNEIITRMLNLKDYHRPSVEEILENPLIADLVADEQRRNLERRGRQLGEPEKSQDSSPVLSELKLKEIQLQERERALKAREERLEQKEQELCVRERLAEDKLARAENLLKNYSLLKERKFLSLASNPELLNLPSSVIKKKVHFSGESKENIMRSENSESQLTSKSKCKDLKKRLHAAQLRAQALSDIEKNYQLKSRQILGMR
Particulars: at 0.1 µM.

The target of test [15] is T6, Serine/threonine-protein kinase Nek2 (Homo sapiens). The following applies: at 1 µM.
Test [16] addresses Serine/threonine-protein kinase Nek6 (Homo sapiens) (UniProt Q9HC98). Particulars: at 0.1 µM.
Test [17] shares this target. The following applies: at 1 µM.
Test [18] deals with Serine/threonine-protein kinase Nek7 (Homo sapiens) (UniProt Q8TDX7). The following applies: at 0.1 µM.
For test [19] the target is unchanged. Particulars: at 1 µM.
Test [20] concerns the target T7, Serine/threonine-protein kinase Nek9 (Homo sapiens) (UniProt Q8TD19).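 Further: reported value is the mean percent inhibition of NEK9.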
T7 sequence (whole entry): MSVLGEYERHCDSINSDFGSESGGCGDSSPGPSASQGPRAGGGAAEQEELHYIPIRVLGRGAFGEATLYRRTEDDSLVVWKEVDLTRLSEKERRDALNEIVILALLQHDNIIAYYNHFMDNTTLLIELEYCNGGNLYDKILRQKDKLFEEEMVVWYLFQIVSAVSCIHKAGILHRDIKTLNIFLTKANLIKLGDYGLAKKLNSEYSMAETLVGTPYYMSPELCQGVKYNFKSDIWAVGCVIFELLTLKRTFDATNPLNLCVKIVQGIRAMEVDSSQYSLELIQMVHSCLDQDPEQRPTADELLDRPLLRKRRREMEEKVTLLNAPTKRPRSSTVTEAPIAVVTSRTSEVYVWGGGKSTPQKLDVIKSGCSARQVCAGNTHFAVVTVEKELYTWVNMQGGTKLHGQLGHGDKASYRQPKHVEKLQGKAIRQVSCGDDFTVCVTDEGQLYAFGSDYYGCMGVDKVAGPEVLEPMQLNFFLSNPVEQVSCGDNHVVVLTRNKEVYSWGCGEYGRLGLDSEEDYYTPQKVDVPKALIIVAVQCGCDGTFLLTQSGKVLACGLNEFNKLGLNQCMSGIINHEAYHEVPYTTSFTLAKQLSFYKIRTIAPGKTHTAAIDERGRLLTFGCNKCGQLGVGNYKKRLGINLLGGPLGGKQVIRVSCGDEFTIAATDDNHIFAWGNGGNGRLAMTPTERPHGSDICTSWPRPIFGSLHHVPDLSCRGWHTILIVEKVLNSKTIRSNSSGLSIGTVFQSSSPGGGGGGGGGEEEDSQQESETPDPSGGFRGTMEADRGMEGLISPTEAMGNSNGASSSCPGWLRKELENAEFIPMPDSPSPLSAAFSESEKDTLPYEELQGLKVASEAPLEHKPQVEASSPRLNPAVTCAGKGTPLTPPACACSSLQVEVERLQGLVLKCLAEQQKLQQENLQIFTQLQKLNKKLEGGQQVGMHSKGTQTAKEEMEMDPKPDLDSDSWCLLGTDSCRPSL
The following applies: at 0.1 µM.

Molecules are shown by their SMILES.

Casein kinase II subunit alpha (Homo sapiens), sequence (P68400 whole entry, looked up): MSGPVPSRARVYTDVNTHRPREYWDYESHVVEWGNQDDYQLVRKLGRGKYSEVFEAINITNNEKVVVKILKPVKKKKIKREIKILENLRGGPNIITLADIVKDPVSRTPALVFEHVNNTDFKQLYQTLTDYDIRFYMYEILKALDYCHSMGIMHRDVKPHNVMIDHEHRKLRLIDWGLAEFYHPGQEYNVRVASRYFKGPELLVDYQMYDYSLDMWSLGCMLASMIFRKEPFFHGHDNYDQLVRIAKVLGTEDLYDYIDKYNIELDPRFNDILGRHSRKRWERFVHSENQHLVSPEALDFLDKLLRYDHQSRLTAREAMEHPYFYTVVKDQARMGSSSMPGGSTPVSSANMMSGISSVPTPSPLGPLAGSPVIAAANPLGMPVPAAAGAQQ
Serine/threonine-protein kinase Nek6 (Homo sapiens), sequence (Q9HC98 whole entry): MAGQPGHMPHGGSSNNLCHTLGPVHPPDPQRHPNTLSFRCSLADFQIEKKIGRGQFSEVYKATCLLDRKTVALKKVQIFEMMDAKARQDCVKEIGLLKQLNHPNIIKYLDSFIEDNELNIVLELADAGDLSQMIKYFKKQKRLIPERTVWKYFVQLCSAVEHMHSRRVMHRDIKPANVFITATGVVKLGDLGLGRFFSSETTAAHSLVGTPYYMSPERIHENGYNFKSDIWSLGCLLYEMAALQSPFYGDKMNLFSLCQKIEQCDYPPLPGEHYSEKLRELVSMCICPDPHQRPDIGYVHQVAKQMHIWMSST
Serine/threonine-protein kinase Nek7 (Homo sapiens), sequence (Q8TDX7 whole entry, looked up): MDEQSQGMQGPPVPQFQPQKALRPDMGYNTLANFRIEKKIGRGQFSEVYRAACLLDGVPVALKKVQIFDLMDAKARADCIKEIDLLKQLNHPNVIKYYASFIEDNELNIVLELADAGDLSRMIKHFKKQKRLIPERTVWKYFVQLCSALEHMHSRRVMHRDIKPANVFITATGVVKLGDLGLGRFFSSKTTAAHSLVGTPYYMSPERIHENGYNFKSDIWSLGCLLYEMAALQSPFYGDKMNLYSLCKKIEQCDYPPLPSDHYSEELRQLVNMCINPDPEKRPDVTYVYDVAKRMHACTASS
Sphingosine kinase 1 (Homo sapiens), sequence (Q9NYA1 whole entry): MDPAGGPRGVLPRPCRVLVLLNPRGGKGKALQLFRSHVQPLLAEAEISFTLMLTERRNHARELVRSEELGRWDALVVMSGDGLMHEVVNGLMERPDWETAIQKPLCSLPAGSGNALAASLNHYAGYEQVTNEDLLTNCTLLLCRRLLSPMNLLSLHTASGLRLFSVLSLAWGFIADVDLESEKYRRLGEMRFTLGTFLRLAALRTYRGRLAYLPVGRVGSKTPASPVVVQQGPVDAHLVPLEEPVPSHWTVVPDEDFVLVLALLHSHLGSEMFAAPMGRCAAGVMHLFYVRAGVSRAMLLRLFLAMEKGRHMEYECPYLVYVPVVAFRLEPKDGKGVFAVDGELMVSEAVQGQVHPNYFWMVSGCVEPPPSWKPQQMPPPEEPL

As to `c1cc(-c2cnn3nc(N4CCOCC4)ccc23)nc(NC2CC2)n1`, the inhibition in [1] amounted to 0.41%; in test [2], 0%; in [3], 1.66%; in test [4], 1.46%; in test [5], 7.14%; in test [6] it was 6.71%. Besides, the inhibition in [7] is 15.7%; in [8], 3.81%; in test [9], 5.82%; in test [10] it was 2.67%; in [11], 5.49%; in [12], 3.14%. The inhibition was 6.78% in test [13]; 4.47% in test [14]; 4.05% in test [15]; 0.95% in test [16]; 0.56% in test [17]; 3.89% in test [18]. In addition, the inhibition in test [19] was 4.77%; in test [20] it was -1.68%.
